The record followed here is the OligoGym collection.
Also: reference of the scale not given here.

The first assay deals with ZNF32. The experiment in a line: pooled miR-30 sensor sort-seq; sequence = guide strand. The conditions noted are these: shRNA.
On to ATATCTTCCATGACAGTCCAGC, for which the sensor-assay potency score (higher = more potent) was -0.761. Still for that read-out and setting: with TAACGTTAGACTACCTTTTTGC the figure was -0.0672. Still for that read-out and setting: with TTGATGTGTAACAAGATTGCCT the figure was 0.254; with TCTTCCATGACAGTCCAGCAGG, -1.26. Same read-out and setting: with TTGAGGATCCTGTAGCCTCAGA the figure was -1.2; with TGTAGTGTCTTCGAATCTGGGG, 0.479; with TTGAAGAACGCTACATTCTGGG, 0.82. In turn, TGAATCTTCCTGTAGTGTCTTC gave a sensor-assay potency score (higher = more potent) of -0.275. As for TCTTCCTGTAGTGTCTTCGAAT, the sensor-assay potency score (higher = more potent) is -1.44. TATCCCAGCTTGAGGATCCTGT: the sensor-assay potency score (higher = more potent) is -0.615. Same read-out and setting: the same measure for TTAGACTACCTTTTTGCCGGAA: -0.355. TAGTGTCTTCGAATCTGGGGAT displayed a sensor-assay potency score (higher = more potent) of -0.0716.

A further assay concerns the target ZNF343. Described as above. The settings on record: shRNA.
On to TTTGACTTATGACTAAAGCCTC, for which the sensor-assay potency score (higher = more potent) was -0.874.

The sequence TATCATTAGAAGGCAAGCCTTT had a sensor-assay potency score (higher = more potent) of -0.78.

Sequence TTGACTTCTGGCTAAAACCTCG showed a sensor-assay potency score (higher = more potent) of -0.583. Same read-out and setting: with TTTCGCTTTATGATTTTGGGTC the figure was -0.0502; with TTGACTTGTCACAAAAGCCTCG, -0.0132; with TACATGTTGACTGAGGAACTGC, -0.356. TTGACTTATGACTAAAGCCTCG displayed a sensor-assay potency score (higher = more potent) of -0.75.

TTGAGGATGGACTTACTTCTAA: the sensor-assay potency score (higher = more potent) is -0.709. Still for that read-out and setting: with TTGATGAGATCTGAGTTCTGGC the figure was 0.144; with TTTGATGAGATCTGAGTTCTGG, 0.519; with ATAGTCTCTACATTTTCCCCAT, -0.495. Same read-out and setting: the same measure for TAGAAGGCAAGCCTTTCGCTTT: -0.611.

The target in a further assay is ZNF383. The assay is described as above. The conditions noted are these: shRNA.
Turning to TAACTTGGTTTCACACATCGAT, the sensor-assay potency score (higher = more potent) amounted to 0.203. Same read-out and setting: the same measure for TATATTCCAAAACATCTCCAAA: -1.29; for TAAATTGTGAGTTCTGACTAAA: -0.929; for TTGAATAAATTGTGAGTTCTGA: -0.124. Turning to TTCTTTAGAGATAATAACTTGG, the sensor-assay potency score (higher = more potent) is -0.196. TTGAACAAGCTTTGAGCTCTGG gave a sensor-assay potency score (higher = more potent) of 0.42. The sequence TAACATGTGAACCACAACTAAA displayed a sensor-assay potency score (higher = more potent) of -1.41. On to TAAGATTTGAGCAATAACTAAA, for which the sensor-assay potency score (higher = more potent) was -1.31.

Regarding TTGAGCAATAACTAAAGGCCTT, the sensor-assay potency score (higher = more potent) was -0.458. On to TTCTATTTCATAAACTTCCTTC, for which the sensor-assay potency score (higher = more potent) was -0.0685. On the same count and under the same terms, the same measure for TCTCTGATGTTGAACAAGCTTT: -0.743.

The next assay deals with ZNF384. The assay is described as above. The settings on record: shRNA.
For TTGAGCTTGAGCCTGGGCCTGG, the sensor-assay potency score (higher = more potent) is -0.952. Same read-out and setting: with ATAAGGGTCATTCATCTCGGGC the figure was -1.42; with ATCTTGTTGATGAACATTGTGT, -0.823. The sequence ATTTGTATGGTCTATCACCAGT showed a sensor-assay potency score (higher = more potent) of -0.958.

TTGATGAACATTGTGTTCTCGA showed a sensor-assay potency score (higher = more potent) of 0.78.
